# PubChem BioAssay AID1159580 (chemical genetic matrix, 2015)
# Screen size: about 5,500 compounds; about 2,000 (36%) were called active. Another 18% or so got no clear call; they are omitted. The list shows a part of the results. Unmarked numbers belong to inactive results. Rule as the data show it: active = normalized growth mostly below about 0.91 (no sharp cut-off); inconclusive = no clear call, values can overlap the other calls; inactive = mostly above about 0.92.
# Assay: chemical genetic growth profiling, strain panel (AID 1159580);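 also: tested at 20 µM; growth read once vehicle control cultures reached saturation at 30 °C; 1 = growth at the plate median or of vehicle wells; lower values mean less growth of the strain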
# Details: S. cerevisiae deletion strains, growth OD
# [1] = locus YAR019C, strain CDC15, hits give low values
# [2] = locus YBL105C, strain PKC1, hits give low values
# [3] = locus YBR135W, strain CKS1, hits give low values
# [4] = locus YBR136W, strain MEC1, hits give low values
# [5] = locus YBR160W, strain CDC28, hits give low values
# [6] = locus YDL017W, strain CDC7, hits give low values
# [7] = locus YDL028C, strain MPS1, hits give low values
# [8] = locus YDL101C, strain DUN1, hits give low values
# [9] = locus YDL108W, strain KIN28, hits give low values
# [10] = locus YDL132W, strain cdc53, hits give low values
# [11] = locus YDL214C, strain PRR2, hits give low values
# [12] = locus YDR052C, strain DBF4, hits give low values
# [13] = locus YDR054C, strain cdc34, hits give low values
# [14] = locus YDR226W, strain ADK1, hits give low values
# [15] = locus YDR477W, strain SNF1, hits give low values
# [16] = locus YER123W, strain YCK3, hits give low values
# [17] = locus YER133W, strain GLC7, hits give low values
# [18] = locus YFL009W, strain cdc4, hits give low values
# [19] = locus YFL029C, strain CAK1, hits give low values
# [20] = locus YFR003C, strain YPI1, hits give low values
# [21] = locus YFR019W, strain FAB1, hits give low values
# [22] = locus YFR028C, strain CDC14, hits give low values
# [23] = locus YGR040W, strain KSS1, hits give low values
# [24] = locus YGR052W, strain FMP48, hits give low values
# [25] = locus YGR092W, strain DBF2, hits give low values
# [26] = locus YHR030C, strain SLT2, hits give low values
# [27] = locus YHR079C, strain IRE1, hits give low values
# [28] = locus YHR082C, strain KSP1, hits give low values
# [29] = locus YHR205W, strain SCH9, hits give low values
# [30] = locus YIL147C, strain SLN1, hits give low values
# [31] = locus YJL095W, strain BCK1, hits give low values
# [32] = locus YJL128C, strain PBS2, hits give low values
# [33] = locus YJL157C, strain FAR1, hits give low values
# [34] = locus YJR016C, strain ILV3, hits give low values
# [35] = locus YJR066W, strain TOR1 (second series), hits give low values
# [36] = locus YJR066W, strain TOR1, hits give low values
# [37] = locus YKL048C, strain ELM1, hits give low values
# [38] = locus YKL067W, strain YNK1, hits give low values
# [39] = locus YKL101W, strain HSL1, hits give low values
# [40] = locus YKL193C, strain SDS22, hits give low values
# [41] = locus YKL203C, strain TOR2, hits give low values
# [42] = locus YLR113W, strain HOG1, hits give low values
# [43] = locus YLR133W, strain CKI1, hits give low values
# [44] = locus YLR403W, strain SFP1, hits give low values
# [45] = locus YML070W, strain DAK1, hits give low values
# [46] = locus YMR001C, strain CDC5, hits give low values
# [47] = locus YMR205C, strain PFK2 (second series), hits give low values
# [48] = locus YMR277W, strain FCP1, hits give low values
# [49] = locus YNL006W, strain LST8, hits give low values
# [50] = locus YNL020C, strain ARK1, hits give low values
# [51] = locus YNL161W, strain CBK1, hits give low values
# [52] = locus YNL183C, strain NPR1, hits give low values
# [53] = locus YNL207W, strain RIO2, hits give low values
# [54] = locus YNL222W, strain SSU72, hits give low values
# [55] = locus YNL307C, strain MCK1 (second series), hits give low values
# [56] = locus YOL078W, strain AVO1, hits give low values
# [57] = locus YOL136C, strain PFK27, hits give low values
# [58] = locus YOR061W, strain CKA2, hits give low values
# [59] = locus YOR119C, strain RIO1, hits give low values
# [60] = locus YOR231W, strain MKK1, hits give low values
# [61] = locus YOR329C, strain SCD5, hits give low values
# [62] = locus YPL031C, strain PHO85, hits give low values
# [63] = locus YPL153C, strain RAD53, hits give low values
# [64] = locus YPL204W, strain HRR25, hits give low values
# [65] = locus YPL209C, strain IPL1, hits give low values
# [66] = locus YPL256C, strain CLN2, hits give low values
# [67] = locus YPR025C, strain CCL1, hits give low values
# [68] = locus YPR106W, strain ISR1, hits give low values
# [69] = locus YPR111W, strain DBF20, hits give low values
# [70] = strain NNK1, hits give low values
# [71] = strain TSCII, hits give low values
smiles,measurement,setting,value
COc1ccc(-c2cc(NS(=O)(=O)c3cccc(F)c3)n(-c3ccc(Cl)c(Cl)c3)n2)cc1,normalized growth,[1],0.961
same,normalized growth,[2],0.971
same,normalized growth,[3],0.977
same,normalized growth,[4],0.965
same,normalized growth,[5],0.963
same,normalized growth,[6],0.97
same,normalized growth,[7],0.945
same,normalized growth,[8],0.979
same,normalized growth,[9],0.975
same,normalized growth,[10],0.977
same,normalized growth,[11],0.92
same,normalized growth,[12],0.984
same,normalized growth,[13],0.966
same,normalized growth,[14],0.961
same,normalized growth,[15],0.903
same,normalized growth,[16],0.908
same,normalized growth,[17],0.94
same,normalized growth,[18],0.947
same,normalized growth,[19],0.961
same,normalized growth,[20],0.98
same,normalized growth,[21],0.931
same,normalized growth,[22],0.965
same,normalized growth,[23],0.894
same,normalized growth,[24],0.954
same,normalized growth,[25],0.838
same,normalized growth,[26],0.635 (active)
same,normalized growth,[27],0.888
same,normalized growth,[28],0.873
same,normalized growth,[29],0.856
same,normalized growth,[30],0.959
same,normalized growth,[31],0.888
same,normalized growth,[32],0.921
same,normalized growth,[33],0.939
same,normalized growth,[34],0.972
same,normalized growth,[35],0.922
same,normalized growth,[36],0.87
same,normalized growth,[37],0.929
same,normalized growth,[38],0.91
same,normalized growth,[39],0.87
same,normalized growth,[40],0.968
same,normalized growth,[41],0.995
same,normalized growth,[42],0.811 (active)
same,normalized growth,[43],0.912
same,normalized growth,[44],0.924
same,normalized growth,[45],0.906
same,normalized growth,[46],0.956
same,normalized growth,[47],0.937
same,normalized growth,[48],0.947
same,normalized growth,[49],0.966
same,normalized growth,[50],0.89
same,normalized growth,[51],0.971
same,normalized growth,[52],0.956
same,normalized growth,[53],0.973
same,normalized growth,[54],0.958
same,normalized growth,[55],0.839
same,normalized growth,[56],0.976
same,normalized growth,[57],0.887
same,normalized growth,[58],0.87
same,normalized growth,[59],0.944
same,normalized growth,[60],0.873
same,normalized growth,[61],0.967
same,normalized growth,[62],0.913
same,normalized growth,[63],0.915
same,normalized growth,[64],0.905
same,normalized growth,[65],0.97
same,normalized growth,[66],0.828 (active)
same,normalized growth,[67],0.966
same,normalized growth,[68],0.963
same,normalized growth,[69],0.942
same,normalized growth,[70],0.961
same,normalized growth,[71],0.962
COc1ccc(-n2nc(C(F)(F)F)cc2-c2ccc(Cl)cc2)cc1,normalized growth,"locus YAL040C, strain CLN3, hits give low values",1.09
same,normalized growth,"locus YCL061C, strain MRC1 (second series), hits give low values",1.01
same,normalized growth,"locus YDR363W, strain ESC2, hits give low values",1.02
same,normalized growth,"locus YER002W, strain NOP16, hits give low values",1.03
same,normalized growth,"locus YGR078C, strain PAC10, hits give low values",1.01
same,normalized growth,"locus YMR263W, strain SAP30, hits give low values",1
same,normalized growth,"locus YMR307W, strain GAS1, hits give low values",1.01
same,normalized growth,"locus YNL175C, strain NOP13, hits give low values",1.02
same,normalized growth,"locus YNL197C, strain WHI3, hits give low values",1.02
same,normalized growth,"locus YNL224C, strain SQS1, hits give low values",0.998
same,normalized growth,"locus YNL322C, strain KRE1, hits give low values",1.02
same,normalized growth,"locus YOR083W, strain WHI5 (second series), hits give low values",1.02
same,normalized growth,"locus YPL055C, strain LGE1, hits give low values",1.02
same,normalized growth,"locus YPL241C, strain CIN2, hits give low values",1
O=S(=O)(Nc1cc(-c2cccs2)nn1-c1ccc(I)cc1)c1cccc(F)c1,normalized growth,[1],0.957
same,normalized growth,[2],0.966
same,normalized growth,[3],0.966
same,normalized growth,[4],0.97
same,normalized growth,[5],0.956
same,normalized growth,[6],0.97
same,normalized growth,[7],0.948
same,normalized growth,[8],0.983
same,normalized growth,[9],0.958
same,normalized growth,[10],0.966
same,normalized growth,[11],0.926
same,normalized growth,[12],0.983
same,normalized growth,[13],0.986
same,normalized growth,[14],0.961
same,normalized growth,[15],0.926
same,normalized growth,[16],0.929
same,normalized growth,[17],0.951
same,normalized growth,[18],0.971
same,normalized growth,[19],0.953
same,normalized growth,[20],0.979
same,normalized growth,[21],0.974
same,normalized growth,[22],0.983
same,normalized growth,[23],0.931
same,normalized growth,[24],0.966
same,normalized growth,[25],0.876
same,normalized growth,[26],0.715 (active)
same,normalized growth,[27],0.922
same,normalized growth,[28],0.968
same,normalized growth,[29],0.863
same,normalized growth,[30],0.967
same,normalized growth,[31],0.903
same,normalized growth,[32],0.91
same,normalized growth,[33],0.956
same,normalized growth,[34],0.969
same,normalized growth,[35],0.952
same,normalized growth,[36],0.906
same,normalized growth,[37],0.947
same,normalized growth,[38],0.912
same,normalized growth,[39],0.931
same,normalized growth,[40],0.971
same,normalized growth,[41],1.03
same,normalized growth,[42],0.848 (active)
same,normalized growth,[43],0.935
same,normalized growth,[44],0.944
same,normalized growth,[45],0.936
same,normalized growth,[46],0.966
same,normalized growth,[47],0.945
same,normalized growth,[48],0.968
same,normalized growth,[49],0.964
same,normalized growth,[50],0.946
same,normalized growth,[51],0.974
same,normalized growth,[52],0.986
same,normalized growth,[53],0.968
same,normalized growth,[54],0.956
same,normalized growth,[55],0.911
same,normalized growth,[56],0.966
same,normalized growth,[57],0.925
same,normalized growth,[58],0.951
same,normalized growth,[59],0.961
same,normalized growth,[60],0.935
same,normalized growth,[61],0.968
same,normalized growth,[62],0.928
same,normalized growth,[63],0.943
same,normalized growth,[64],0.928
same,normalized growth,[65],0.975
same,normalized growth,[66],0.87
same,normalized growth,[67],0.966
same,normalized growth,[68],0.964
same,normalized growth,[69],1.01
same,normalized growth,[70],0.965
same,normalized growth,[71],0.965
